Measured values reported in the supplement of paper PMC10849652.
About 8,800 targets were measured; listed, in parts, are those with a hit and a random draw of the rest. About 0.5% of all pairs of compound and target were hits. Unmarked numbers belong to inactive results.

What was measured:
Assay in all cases: log2 fold change, soluble protein after heating vs DMSO (PISA); higher = thermal stabilisation; K562 lysate, 10 uM; active = over 0.2 and 3.5 SD of the protein, either way, in both replicates (recomputed)
[1] = compound: Cc1sc2c(c1C)C(c1ccc(Cl)cc1)=N[C@@H](CC(=O)OC(C)(C)C)c1nnc(C)n1-2
Summary of the method: (§1)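 K562 pellets were dounce-homogenised in PBS pH 7.4 with 1 mM MgCl2, and the crude extract at 1 mg/mL protein was treated with 10 μM compound for 30 min. Aliquots were heated for 3 min across 48°C-58°C, pooled, and brought to 0.5% NP-40 at 4°C; soluble protein was the supernatant after 21,000xg for 90 min. Soluble protein was quantified by TMTpro 16plex LC-MS/MS with channel sums equalised, and reported as log2 fold change in thermal stability against DMSO controls, with values from duplicates.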

[2] = compound: C1=CC=C(C=C1)[C@H](COC2=CC3=C(C=C2)NC(=O)N3)NC(=O)C4=CC=CN(C4=O)CC5=CC(=C(C=C5)F)F
Summary of the method: as §1

[3] = compound: CC1=C(SC2=C1C(=N[C@H](C3=NN=C(N32)C)CC(=O)N)C4=CC=C(C=C4)Cl)C
Summary of the method: as §1

[4] = compound: CC1=C2C(=CC=C1)N=C(N(C2=O)C3=CC=CC=C3C)CN4C=NC5=C(N=CN=C54)N
Summary of the method: as §1

[5] = compound: c1ccc([C@@H]2C[C@H]2NC2CCNCC2)cc1
Summary of the method: as §1

Chain of UniProt Q1KMD3 (Q1KMD3 whole entry, looked up): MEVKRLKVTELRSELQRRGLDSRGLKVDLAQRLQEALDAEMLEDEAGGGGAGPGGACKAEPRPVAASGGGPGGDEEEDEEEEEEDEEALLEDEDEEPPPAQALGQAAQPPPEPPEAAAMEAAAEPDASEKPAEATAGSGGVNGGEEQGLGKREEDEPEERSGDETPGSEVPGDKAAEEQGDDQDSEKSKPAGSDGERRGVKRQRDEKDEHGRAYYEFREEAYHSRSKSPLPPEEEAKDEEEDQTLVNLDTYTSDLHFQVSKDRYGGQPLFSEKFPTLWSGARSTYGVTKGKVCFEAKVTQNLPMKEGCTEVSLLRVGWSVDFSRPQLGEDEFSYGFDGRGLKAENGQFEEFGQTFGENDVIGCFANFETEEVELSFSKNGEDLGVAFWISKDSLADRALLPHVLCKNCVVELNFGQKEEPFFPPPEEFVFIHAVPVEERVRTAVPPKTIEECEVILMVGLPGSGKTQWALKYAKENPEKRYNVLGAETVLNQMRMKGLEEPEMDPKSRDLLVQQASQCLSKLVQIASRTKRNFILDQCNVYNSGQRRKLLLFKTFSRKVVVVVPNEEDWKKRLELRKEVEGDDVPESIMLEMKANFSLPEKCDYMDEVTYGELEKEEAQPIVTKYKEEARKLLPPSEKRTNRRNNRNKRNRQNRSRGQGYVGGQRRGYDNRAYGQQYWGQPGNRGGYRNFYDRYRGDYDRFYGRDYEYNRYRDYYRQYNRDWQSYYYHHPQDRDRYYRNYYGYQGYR
Chain of UniProt Q9UKP3 (Q9UKP3 whole entry, looked up): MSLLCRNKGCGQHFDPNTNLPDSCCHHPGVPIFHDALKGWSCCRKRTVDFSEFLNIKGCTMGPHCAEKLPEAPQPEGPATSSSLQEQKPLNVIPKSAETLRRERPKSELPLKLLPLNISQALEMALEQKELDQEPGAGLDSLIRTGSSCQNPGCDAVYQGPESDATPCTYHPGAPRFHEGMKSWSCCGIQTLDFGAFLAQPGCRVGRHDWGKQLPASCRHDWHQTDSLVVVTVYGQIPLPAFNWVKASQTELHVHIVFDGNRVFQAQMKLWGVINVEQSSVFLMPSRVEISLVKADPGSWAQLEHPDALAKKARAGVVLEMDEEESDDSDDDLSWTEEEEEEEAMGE
Chain of UniProt Q13547 (Q13547 whole entry, looked up): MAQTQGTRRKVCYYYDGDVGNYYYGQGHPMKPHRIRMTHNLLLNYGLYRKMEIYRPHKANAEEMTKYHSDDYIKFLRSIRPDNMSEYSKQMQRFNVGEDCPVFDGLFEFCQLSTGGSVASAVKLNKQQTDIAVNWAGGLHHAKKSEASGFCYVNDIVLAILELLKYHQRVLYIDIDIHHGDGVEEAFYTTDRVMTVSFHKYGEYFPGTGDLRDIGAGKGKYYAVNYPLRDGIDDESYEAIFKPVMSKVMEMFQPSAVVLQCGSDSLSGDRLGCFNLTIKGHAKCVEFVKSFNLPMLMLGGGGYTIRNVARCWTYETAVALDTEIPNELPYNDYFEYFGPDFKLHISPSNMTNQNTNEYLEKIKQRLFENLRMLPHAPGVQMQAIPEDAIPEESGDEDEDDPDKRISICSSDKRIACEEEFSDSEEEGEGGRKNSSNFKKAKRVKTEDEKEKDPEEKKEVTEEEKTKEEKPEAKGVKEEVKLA
Chain of UniProt Q96EW2 (Q96EW2 whole entry, looked up): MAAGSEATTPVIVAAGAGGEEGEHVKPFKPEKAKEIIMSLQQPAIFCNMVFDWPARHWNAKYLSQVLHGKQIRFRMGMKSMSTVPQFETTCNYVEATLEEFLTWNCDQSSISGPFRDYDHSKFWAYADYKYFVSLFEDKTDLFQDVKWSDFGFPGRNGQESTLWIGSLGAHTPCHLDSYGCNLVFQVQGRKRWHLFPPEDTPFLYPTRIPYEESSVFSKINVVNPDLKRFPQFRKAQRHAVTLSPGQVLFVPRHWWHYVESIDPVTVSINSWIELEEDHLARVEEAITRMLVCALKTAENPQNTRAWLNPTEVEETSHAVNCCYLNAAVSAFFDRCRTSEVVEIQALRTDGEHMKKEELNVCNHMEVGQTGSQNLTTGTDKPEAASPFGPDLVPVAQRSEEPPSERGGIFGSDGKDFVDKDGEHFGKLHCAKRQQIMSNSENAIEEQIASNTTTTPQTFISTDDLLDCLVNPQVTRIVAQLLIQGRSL
Chain of UniProt Q92805 (Q92805 whole entry, looked up): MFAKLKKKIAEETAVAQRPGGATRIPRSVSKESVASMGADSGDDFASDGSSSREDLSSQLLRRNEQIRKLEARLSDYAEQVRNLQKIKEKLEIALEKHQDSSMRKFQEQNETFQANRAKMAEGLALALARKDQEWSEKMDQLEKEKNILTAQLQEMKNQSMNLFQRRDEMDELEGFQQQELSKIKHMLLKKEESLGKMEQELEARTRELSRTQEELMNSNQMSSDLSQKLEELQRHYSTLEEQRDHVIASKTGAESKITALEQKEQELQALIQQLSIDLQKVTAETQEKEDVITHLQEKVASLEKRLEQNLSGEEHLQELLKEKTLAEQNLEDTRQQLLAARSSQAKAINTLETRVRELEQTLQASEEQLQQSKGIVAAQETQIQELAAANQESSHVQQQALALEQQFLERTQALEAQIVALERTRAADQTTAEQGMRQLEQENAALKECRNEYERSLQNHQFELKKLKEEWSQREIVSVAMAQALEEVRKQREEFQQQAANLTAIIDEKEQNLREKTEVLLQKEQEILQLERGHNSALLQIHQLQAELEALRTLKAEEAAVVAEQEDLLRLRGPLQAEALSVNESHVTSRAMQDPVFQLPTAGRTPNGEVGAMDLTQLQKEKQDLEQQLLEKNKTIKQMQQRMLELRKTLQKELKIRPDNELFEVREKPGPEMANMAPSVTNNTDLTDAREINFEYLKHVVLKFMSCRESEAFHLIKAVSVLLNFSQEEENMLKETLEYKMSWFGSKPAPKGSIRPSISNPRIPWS
Chain of UniProt P52333 (P52333 whole entry, looked up): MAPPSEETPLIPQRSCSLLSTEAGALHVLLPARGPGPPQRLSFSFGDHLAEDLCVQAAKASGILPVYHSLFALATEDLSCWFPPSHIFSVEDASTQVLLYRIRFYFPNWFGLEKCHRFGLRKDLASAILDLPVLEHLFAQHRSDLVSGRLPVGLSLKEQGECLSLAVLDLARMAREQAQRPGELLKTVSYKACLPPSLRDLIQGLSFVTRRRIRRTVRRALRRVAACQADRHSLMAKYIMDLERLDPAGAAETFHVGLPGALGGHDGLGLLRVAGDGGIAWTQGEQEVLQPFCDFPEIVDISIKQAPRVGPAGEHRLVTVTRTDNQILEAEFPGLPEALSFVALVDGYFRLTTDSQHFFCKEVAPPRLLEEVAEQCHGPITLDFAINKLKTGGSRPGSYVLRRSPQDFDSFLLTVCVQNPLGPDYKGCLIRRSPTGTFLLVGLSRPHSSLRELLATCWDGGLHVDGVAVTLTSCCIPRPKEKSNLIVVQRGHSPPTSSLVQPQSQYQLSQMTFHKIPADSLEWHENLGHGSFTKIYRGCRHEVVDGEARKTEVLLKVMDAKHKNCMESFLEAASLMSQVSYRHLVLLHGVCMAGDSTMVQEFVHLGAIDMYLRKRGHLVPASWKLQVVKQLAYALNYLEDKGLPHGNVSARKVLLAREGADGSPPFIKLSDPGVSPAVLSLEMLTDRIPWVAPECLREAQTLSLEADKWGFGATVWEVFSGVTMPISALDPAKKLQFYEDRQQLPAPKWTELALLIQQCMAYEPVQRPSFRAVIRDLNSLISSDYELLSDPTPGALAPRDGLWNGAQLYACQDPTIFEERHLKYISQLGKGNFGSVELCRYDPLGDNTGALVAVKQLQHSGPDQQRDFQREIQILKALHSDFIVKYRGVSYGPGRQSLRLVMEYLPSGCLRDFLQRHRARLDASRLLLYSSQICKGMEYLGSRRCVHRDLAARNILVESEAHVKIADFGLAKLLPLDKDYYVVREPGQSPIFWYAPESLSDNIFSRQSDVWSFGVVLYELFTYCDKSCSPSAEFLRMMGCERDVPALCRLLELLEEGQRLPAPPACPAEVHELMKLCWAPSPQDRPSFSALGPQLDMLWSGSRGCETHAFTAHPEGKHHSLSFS
Chain of UniProt Q9H079 (Q9H079 whole entry, looked up): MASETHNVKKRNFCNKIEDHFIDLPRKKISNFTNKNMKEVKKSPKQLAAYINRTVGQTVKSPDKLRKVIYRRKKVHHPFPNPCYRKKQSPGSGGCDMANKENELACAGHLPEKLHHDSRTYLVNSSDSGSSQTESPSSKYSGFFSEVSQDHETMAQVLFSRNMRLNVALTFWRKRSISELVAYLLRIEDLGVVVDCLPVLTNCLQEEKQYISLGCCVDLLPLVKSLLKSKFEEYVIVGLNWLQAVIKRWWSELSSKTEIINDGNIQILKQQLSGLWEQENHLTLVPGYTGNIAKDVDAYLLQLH
Chain of UniProt Q9BXW7 (Q9BXW7 whole entry, looked up): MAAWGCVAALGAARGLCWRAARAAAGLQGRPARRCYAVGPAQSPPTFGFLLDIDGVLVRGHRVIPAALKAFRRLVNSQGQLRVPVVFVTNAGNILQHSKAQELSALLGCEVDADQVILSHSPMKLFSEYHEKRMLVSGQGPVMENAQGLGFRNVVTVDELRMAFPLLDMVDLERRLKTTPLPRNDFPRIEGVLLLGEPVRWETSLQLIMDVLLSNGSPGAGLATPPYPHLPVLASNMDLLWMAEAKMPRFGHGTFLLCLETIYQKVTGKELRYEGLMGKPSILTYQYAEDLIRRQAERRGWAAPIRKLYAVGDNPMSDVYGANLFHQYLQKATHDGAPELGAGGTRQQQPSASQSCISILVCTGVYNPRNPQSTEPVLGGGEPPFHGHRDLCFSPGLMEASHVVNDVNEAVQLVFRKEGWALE
Chain of UniProt Q99795 (Q99795 whole entry, looked up): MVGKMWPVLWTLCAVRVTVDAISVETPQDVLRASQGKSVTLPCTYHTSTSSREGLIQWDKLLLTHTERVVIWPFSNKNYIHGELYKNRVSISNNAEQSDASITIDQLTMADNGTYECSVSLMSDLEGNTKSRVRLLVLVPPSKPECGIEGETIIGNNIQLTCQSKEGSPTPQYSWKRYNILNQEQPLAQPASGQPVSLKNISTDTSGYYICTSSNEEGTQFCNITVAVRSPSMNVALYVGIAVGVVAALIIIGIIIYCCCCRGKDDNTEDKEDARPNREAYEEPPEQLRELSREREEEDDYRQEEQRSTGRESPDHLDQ

Row | Target | log2 fold change [1] | log2 fold change [2] | log2 fold change [3] | log2 fold change [4] | log2 fold change [5]
1 | GPLD1 (UniProt P80108) | 0.209 | – | – | – | –
2 | HDHD5 (UniProt Q9BXW7) | -0.05 | 0 | 0.071 | 0.032 | -0.012
3 | ILKAP (UniProt Q9H0C8) | 0.013 | -0.004 | -0.004 | -0.013 | 0.009
4 | IMMT (UniProt C9J406) | 0.077 | -0.055 | 0.041 | 0.049 | -0.056
5 | GOLGA1 (UniProt Q92805) | -0.057 | -0.042 | 0.045 | 0.026 | 0.009
6 | HECW2 (UniProt Q9P2P5) | -0.093 | – | – | -0.048 | –
7 | ITPRIP (UniProt Q8IWB1) | 0.054 | – | – | – | –
8 | HSPBAP1 (UniProt Q96EW2) | 0.065 | 0.069 | -0.022 | – | 0.006
9 | HNRNPM (UniProt M0R019) | – | – | – | -0.116 | –
10 | GPA33 (UniProt Q99795) | -0.248 | 0.007 | 0.024 | 0.006 | -0.514 (active)
11 | HMGA1 isoform 2 (UniProt P17096) | 0.055 | – | – | – | 0.419
12 | HDAC6 (UniProt Q9UBN7) | -0.007 | 0.029 | 0.036 | -0.017 | 0.042
13 | JAK3 (UniProt P52333) | – | 0.031 | -0.051 | -0.129 | 0.254
14 | ITGB1BP2 (UniProt Q9UKP3) | 0.083 | – | – | 0.116 | -0.029
15 | KATNBL1 (UniProt Q9H079) | -0.012 | – | – | -0.111 | -0.071
16 | HNRNPUL2 (UniProt Q1KMD3) | 0.007 | 0.011 | 0.016 | 0.015 | 0.032
17 | GNB4 (UniProt Q9HAV0) | 0.031 | 0.162 | -0.074 | – | -0.05
18 | GYPA, A0A2R8Y7F9 | – | -0.088 | -0.151 | – | -0.163
19 | IRF2BPL (UniProt Q9H1B7) | 0.047 | 0.055 | -0.057 | 0 | -0.134
20 | HDAC1 (UniProt Q13547) | -0.025 | -0.04 | 0.02 | 0.001 | -0.015
